# High-throughput results: PubChem, several laboratories
# Shown are actives, neighbours in structure and some others; about 1% of the full set was active somewhere.
# cardiac RTF act: increases calcium sensitivity of human cardiac regulated thin filaments. IANBD-labeled TnC RTF fluorescence at EC20 calcium; 0% EC20 calcium, 100% full calcium. activation, % at 7.2 µM. hit rate 0.24% among 340,000. AID 493008;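 active = activation above the mean over all tested compounds plus 3 SD, cut at about 30% in these data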;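 also: rise in fluorescence read as greater calcium sensitivity of cardiac thin filaments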
# Cardiac RTF inh: cardiac RTF calcium desensitization; IANBD-labeled cardiac RTF, Ca2+ fluorescence; inhibition, % at 7.15 µM; hit rate 0.12% among 340,000;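 active = inhibition above the mean inhibition of all tested compounds plus 3 SD, cut at about 17% in these data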;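 also: assay run at fixed EC70 calcium of 1.6 mM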
# LANA-H2B inh: blocks KSHV LANA binding to histone H2A/H2B | AID 2629 | cell-free LANA-H2A/H2B peptide, fluorescence polarization | hit rate 0.6% among 320,000 | Q9QR71 | inhibition, % (concentration not given with the values); in the data active = inhibition mostly above about 10%, no sharp cut-off; inactive = mostly below about 6.7%
# Target sequence (Q9QR71 whole entry, looked up): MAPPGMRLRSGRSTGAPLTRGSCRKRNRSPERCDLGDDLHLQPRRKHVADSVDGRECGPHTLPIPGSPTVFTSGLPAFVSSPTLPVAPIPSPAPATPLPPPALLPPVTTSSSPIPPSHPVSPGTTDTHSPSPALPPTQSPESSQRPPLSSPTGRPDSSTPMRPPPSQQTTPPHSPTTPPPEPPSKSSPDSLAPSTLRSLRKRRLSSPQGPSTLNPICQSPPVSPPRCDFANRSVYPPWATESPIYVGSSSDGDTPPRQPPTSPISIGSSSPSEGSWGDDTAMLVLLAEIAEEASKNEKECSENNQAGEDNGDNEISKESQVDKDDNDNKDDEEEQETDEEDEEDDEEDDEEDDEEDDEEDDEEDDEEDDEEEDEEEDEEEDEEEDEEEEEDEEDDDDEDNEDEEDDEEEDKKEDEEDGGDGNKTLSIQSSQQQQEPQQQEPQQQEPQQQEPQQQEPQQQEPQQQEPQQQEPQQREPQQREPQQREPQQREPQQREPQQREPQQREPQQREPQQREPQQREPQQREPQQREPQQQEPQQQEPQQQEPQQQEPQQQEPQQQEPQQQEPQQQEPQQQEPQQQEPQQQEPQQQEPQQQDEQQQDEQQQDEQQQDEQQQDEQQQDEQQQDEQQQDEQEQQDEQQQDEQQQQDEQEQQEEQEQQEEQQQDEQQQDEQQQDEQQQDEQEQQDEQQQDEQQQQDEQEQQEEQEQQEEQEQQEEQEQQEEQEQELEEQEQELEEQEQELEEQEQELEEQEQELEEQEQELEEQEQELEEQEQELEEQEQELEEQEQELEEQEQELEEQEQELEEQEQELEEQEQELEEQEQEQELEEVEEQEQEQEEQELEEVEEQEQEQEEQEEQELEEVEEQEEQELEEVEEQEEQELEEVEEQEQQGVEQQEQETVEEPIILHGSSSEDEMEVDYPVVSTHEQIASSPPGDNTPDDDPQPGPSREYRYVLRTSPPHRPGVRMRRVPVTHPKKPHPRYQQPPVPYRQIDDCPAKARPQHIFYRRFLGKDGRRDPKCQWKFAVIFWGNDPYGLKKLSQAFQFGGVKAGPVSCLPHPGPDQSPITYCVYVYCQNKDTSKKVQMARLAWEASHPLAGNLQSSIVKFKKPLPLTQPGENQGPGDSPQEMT
# C-LANA FP: KSHV C-LANA DNA binding inhibition | inhibition, % at 9 µM | MBP-C-LANA/FAM-LBS DNA binding, fluorescence polarization | hit rate 0.078% among 340,000;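 active = highest replicate inhibition at or above 60% at 9 µM, even if other replicates fall short; inactive = all replicates below 60% inhibition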;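 also: 0% = neutral control wells and 100% = 4 µM acridine orange control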
# Keap1 Nrf2 FP: Keap1-Nrf2 (human) interaction inhibition; inhibition, % at 9.4 µM; Q14145; Keap1 Kelch-Nrf2 peptide fluorescence polarization, 1536-well; hit rate 0.15% among 340,000; AID 504523; in the data active = inhibition above about 12%;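 also: human Keap1 Kelch domain with fluorescein labeled Nrf2 9mer peptide probe; 0% = neutral control wells and 100% = peptide positive control; higher means more block of Keap1 binding to Nrf2 peptide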
# Numbers without * were called inactive; . = no result given; + = active, no number.
SMILES,cardiac RTF act,Cardiac RTF inh,LANA-H2B inh,C-LANA FP,Keap1 Nrf2 FP
Cc1ccc(S(=O)(=O)N[C@H](C(=O)N2CCC(C(=O)N3CCC[C@H]3C(=O)O)CC2)C(C)C)cc1,6.6,-5.8,.,-2.3,-6.4
CCCN(CCO)CCCc1ccccc1,2.9,-10.6,2.9,0.4,0.2
Cn1c(=O)c(Nc2ccc(O)cc2)c2c3c(cccc31)C(=O)c1ccccc1-2,49.6*,-55.6,4.9,-1.0,4.7
NCCCCCC(=O)N/N=C/c1coc2ccccc2c1=O,-2.9,5.0,2.0,-1.0,-3.3
COc1ccc(C2C(C)C(=O)C(C)C(c3ccc(OC)cc3)N2N=O)cc1 (stereo not given),-3.7,5.9,.,0.8,-0.9
COCC(C)n1c(SCC(=O)c2cc(C)n(C)c2C)nc2ccccc2c1=O (stereo not given),-1.9,-4.8,-4.0,-5.4,-2.0
O=[N+]([O-])c1ccc(N2N=C(c3ccccc3)CC2c2ccccc2O)cc1 (stereo not given),46.6*,-53.2,-2.4,-1.2,-7.9
Cn1c(N)c(C(=O)COC(=O)/C=C/c2ccc(Cl)c(Cl)c2)c(=O)n(C)c1=O,1.1,-3.3,-2.4,1.0,1.9
Nc1ccc(S(N)(=O)=O)cc1N,29.7*,-9.2,4.9,-0.5,-1.6
COc1cc([N+](=O)[O-])ccc1N1C(=O)CC(Sc2nccc(C)n2)C1=O (stereo not given),-6.0,2.2,15.0*,-0.1,-2.8
COc1ccc(C(C(=O)NC(C)(C)C)N(CCC(C)C)C(=O)CCC(=O)Nc2cc(C)on2)cc1 (stereo not given),-7.5,-20.6,18.8*,0.1,-1.8
N#C/C(=C/c1ccc(N2CCCCC2)o1)C(=O)Nc1ccc2ccccc2c1,166.0*,-199.8,.,-1.9,-26.8
COc1ccc(NC(=O)CN2C(=O)COc3ccc(S(=O)(=O)N4CCOCC4)cc32)cc1Cl,1.6,-10.5,6.2,0.1,1.4
CC(C)C[C@H](NC(=O)CCCn1nnc2ccccc2c1=O)C(=O)O,8.4,-3.8,-0.4,-1.6,-0.2
Cc1ccc(S(=O)(=O)Nc2ccc3c(c2)C(=O)N([C@H](C)CO)C[C@H](C)[C@@H](CN(C)C(=O)Nc2ccc(C(F)(F)F)cc2)O3)cc1,-1.4,-4.1,.,-0.2,-1.1
Cc1c(C=O)c(=O)n(-c2ccccc2)n1C,1.8,2.2,4.8,0.9,-3.0
Cc1ccc(NC(=O)CN(C)C(=O)c2cc3c(s2)CCCCC3)cc1,-0.6,4.9,21.4*,0.7,-0.4
COc1ccc(-n2nc3c(N4CCC(C(=O)N5CCC(C)CC5)CC4)nnc(C)c3c2C)cc1,32.4*,-45.4,-2.3,-4.4,-65.0
CCc1ccccc1NC(=O)CSc1nnc(C2CC2)n1CC1CCCO1 (stereo not given),-0.8,6.3,19.4*,0.5,0.3
Cc1ccc(C(=O)CN(CCC(=O)O)S(=O)(=O)c2ccc([N+](=O)[O-])cc2)cc1,9.2,9.0,-1.4,2.5,-4.9
CSC1=N/C(=C/c2cccnc2)C(=O)N1Cc1ccccc1,0.7,-1.9,0.1,-0.3,1.6
CCN(CC)c1ccc2nc3c4ccccc4c(=O)cc-3oc2c1,.,.,5.1,.,.
N#CC1C(=O)NC(=O)C(C#N)C12CCCC(C(F)(F)F)C2 (stereo not given),0.1,1.3,.,0.1,1.1
O=C(O)c1cccc2c1C(=O)c1ccc(N3CCCC3)cc1S2(=O)=O,35.8*,-41.9,-7.9,8.5,-32.1
COc1cc(/C=C/C(=O)N2CCN(C(=O)/C=C/c3cc(OC)c(OC)c(OC)c3)CC2)cc(OC)c1OC,-1.0,-13.5,-1.1,1.4,0.6
SMILES,cardiac RTF act,Cardiac RTF inh,LANA-H2B inh,C-LANA FP,Keap1 Nrf2 FP
Cc1ccc(Cl)cc1NC(=O)CCCN1C(=O)c2cccnc2C1=O,4.2,-4.5,1.2,0.4,-0.5
CCC(C)(C)NC(=O)CN(C(=O)C(=O)Nc1ccc2c(c1)OCCO2)N1CCOCC1,1.8,-4.5,2.4,-1.5,3.6
CC(=O)N1C(C(=O)O)Cc2c([nH]c3ccccc23)C1(C)C (stereo not given),-1.3,-5.7,-0.2,-0.8,-5.4
COc1ccc(C(CNC(=O)c2cccc(S(=O)(=O)N3CCOCC3)c2)N2CCCC2)cc1 (stereo not given),-4.0,0.3,10.9*,0.6,-1.0
COc1cc(Nc2cccc[n+]2C)cc(OC)c1OC,-3.0,-10.5,3.1,-5.7,2.3
Cc1ccc(Cl)cc1N1CCN(C(=O)C2CCN(S(C)(=O)=O)CC2)CC1,14.5,-7.1,13.1*,-0.4,-5.3
CCN(CC(=O)NCc1cccs1)C(=O)COc1ccc(C(C)=O)cc1,2.0,-11.1,+,0.2,-3.1
O=C1c2ccccc2C(=O)C1(O)O,.,.,30.5*,.,.
COc1ccc(N(Cc2ccccc2)N=O)cc1,-2.0,-3.1,-0.6,-0.7,-5.7
COc1ccccc1N1C(=O)C2C(C(=O)c3ccccc3)=NN(c3ccc(C)cc3)C2C1=O (stereo not given),.,.,0.6,.,.
CCN(CCCc1ccccc1)CCCc1ccccc1,5.1,8.8,38.0*,-1.5,-3.7
CC(C)C(c1nnnn1C1CCCCC1)N1CCOCC1 (stereo not given),-3.8,-10.7,18.9*,0.1,5.5
COc1cc(/C=C/c2sc3ccccc3[n+]2CCCS(=O)(=O)[O-])ccc1O,68.2*,-85.2,-37.6,-32.8,-121.7
O=C(COc1ccc(F)cc1Br)N1CCN(S(=O)(=O)/C=C/c2ccccc2)CC1,0.3,3.2,87.3*,-0.7,0.5
NC(=O)C1CCN(c2ccc3c(c2)S(=O)(=O)c2ccccc2C3=O)CC1,19.4,-9.2,-5.1,5.0,-0.1
Cc1ccc(Nc2nnc(SCC(=O)c3c(N)n(C4CC4)c(=O)[nH]c3=O)s2)cc1C,7.1,2.2,+,-1.0,3.0
Cc1cc(C)cc(NC(=O)CCCN2C(=O)C(c3ccccc3)Oc3cccnc32)c1 (stereo not given),-6.3,3.1,13.6*,-0.3,-2.9
CCOC(=O)C1CCCN(S(=O)(=O)NC[C@H]2O[C@@H](n3cnc4c(N)ncnc43)[C@H](O)[C@@H]2O)C1 (stereo not given in full),-3.4,-3.4,+,0.7,-4.4
CCn1cc(C(=O)NCCCOC)c(=O)c2cc(S(=O)(=O)N3CCCC3)ccc21,1.0,-5.2,14.0*,0.7,-1.8
CCN(CC(=O)Nc1c(F)cccc1F)C(=O)CCCOc1ccccc1,-6.6,-7.3,.,-1.2,-1.7
NC(=O)COc1ccc(Nc2nnc(-c3ccc(O)cc3)c3ccccc23)cc1,1.0,3.1,18.8*,-1.8,-1.3
O=C(O)CSc1nc2sc3c(c2c(=O)n1Cc1ccccc1)CCCCC3,9.5,-5.4,1.8,-2.1,2.0
COCCNC(=O)CN(Cc1ccc2c(c1)OCO2)C(=O)CCC(=O)Nc1nccs1,-1.1,-7.2,18.1*,1.1,-1.8
CCN(CC)S(=O)(=O)c1ccc(N2CCCCC2)c(NC(=O)/C(C#N)=C/c2ccc(OC)cc2)c1,1.6,0.6,0.7,-1.0,-0.1
COC(=O)c1sc(SC)c(-c2ccon2)c1C,-2.2,4.1,-2.4,0.4,-0.2
Cc1noc(C)c1C(=O)N1CCCC(Nc2ccc(C(C)C)cc2)C1 (stereo not given),1.3,-3.2,21.4*,0.7,4.3
CN(C)c1ccc2c(c1)OC(N)=C(C#N)C2c1cccc(F)c1 (stereo not given),72.8*,-121.0,-9.3,-0.1,-28.5
